# High-throughput results (PubChem)
# PAD4 inh – blocks human protein arginine deiminase 4. Q9UM07. recombinant PAD4, RCA probe fluorescence polarization. actives 0.41% (n = 330,000). inhibition, % at 6.36 µM;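 active = percent inhibition above a cutoff equal to the mean of all tested compounds plus 3 SD, cut at about 15% in these data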;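 also: 0% = PAD4 with RCA probe and DMSO and 100% = probe without PAD4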
# PME-1 inh – PME-1 (human) inhibition; recombinant PME-1, FP-Rh probe fluorescence polarization; inhibition, % at 5.9 µM; actives 0.53% (n = 320,000); Q9Y570;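 active = inhibition above the campaign mean of all compounds plus 3 SD, cut at about 26% in these data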;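 also: competitive labeling of PME-1 active site by serine hydrolase directed probe; 0% = PME-1 with DMSO and 100% = wells lacking PME-1 enzyme; inhibitors block probe labeling so polarization falls and inhibition rises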
# LYPLA1 inh – LYPLA1 (human) inhibition in PME1 counter-screen; inhibition, % at 5.9 µM; actives 0.16% (n = 320,000); O75608; AID 2174; recombinant LYPLA1, FP-Rh probe fluorescence polarization;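 active = inhibition above the mean of all tested compounds plus 3 SD, set per campaign, cut at about 14% in these data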;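 also: inhibitors block serine hydrolase probe labeling of LYPLA1 so polarization falls; 0% = enzyme with DMSO and 100% = wells lacking LYPLA1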
# Target sequence (O75608 whole entry, looked up): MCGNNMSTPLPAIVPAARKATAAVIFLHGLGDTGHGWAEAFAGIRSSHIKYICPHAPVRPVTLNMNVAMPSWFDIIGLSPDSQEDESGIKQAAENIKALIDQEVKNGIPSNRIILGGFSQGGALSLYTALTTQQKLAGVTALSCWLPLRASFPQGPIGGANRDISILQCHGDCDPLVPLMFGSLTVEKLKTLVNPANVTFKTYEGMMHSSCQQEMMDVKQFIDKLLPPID
# LYPLA2 inh – counter-screen for PME1 inhibitors: inhibitors of human LYPLA2; recombinant LYPLA2, FP-Rh probe fluorescence polarization; inhibition, % at 5.9 µM; actives 0.38% (n = 320,000); AID 2177;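 active = inhibition above the screen-wide mean plus 3 SD, limit set per campaign, cut at about 26% in these data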;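 also: 0% = LYPLA2 with DMSO and 100% = wells lacking LYPLA2 enzyme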
# Target sequence (O95372 whole entry, looked up): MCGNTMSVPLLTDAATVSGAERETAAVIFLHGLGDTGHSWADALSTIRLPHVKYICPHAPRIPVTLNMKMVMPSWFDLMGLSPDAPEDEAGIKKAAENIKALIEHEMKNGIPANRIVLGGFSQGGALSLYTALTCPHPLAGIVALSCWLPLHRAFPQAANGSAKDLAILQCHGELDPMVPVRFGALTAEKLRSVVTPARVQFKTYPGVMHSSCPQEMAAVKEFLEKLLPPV
# Fam108B inh – counter-screen for RBBP9 inhibitors: inhibitors of mouse Fam108B. recombinant Fam108B, FP-Rh probe fluorescence polarization. actives 0.33% (n = 300,000). inhibition, % at 9.51 µM;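 active = inhibition above the screen mean inhibition plus 3 SD, computed separately per campaign, cut at about 18% in these data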;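 also: inhibitors lower polarization as less probe binds the enzyme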
# GSTO1 inh – counter-screen for RBBP9 inhibitors: inhibitors of human GSTO1 | actives 1.1% (n = 300,000) | inhibition, % at 5.96 µM | AID 1974 | recombinant GSTO1, activity-based probe fluorescence polarization;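 active = inhibition above the campaign mean inhibition plus 3 SD, cut at about 35% in these data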;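 also: 0% = GSTO1-1 with DMSO and 100% = wells lacking GSTO1-1 enzyme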
# Fam108b confirm – Fam108b (mouse) hydrolase inhibition, confirmation assay; recombinant Fam108b, FP-Rh probe fluorescence polarization; shares compounds with Fam108B inh; inhibition, % at 9.51 µM; actives 44% (n = 930);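 active = inhibition above a limit from the primary screen, the mean over all compounds plus 3 SD, cut at about 19% in these data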;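 also: 0% = median of active Fam108b wells and 100% = catalytically dead S170A mutant; inhibitors free the probe so polarization falls as inhibition rises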
# Fam108b ABPP HTS – inhibits mouse Fam108b in gel-based ABPP; shares compounds with Fam108B inh; recombinant Fam108b, fluorophosphonate probe; inhibition, % at 20 µM; actives 44% (n = 260); in the data active = inhibition above about 40%
# * marks the source's active call; other numbers are inactive results; nt = not tested or not shown. Only some compounds are listed: those with a hit (about 1.8% of all), similar ones and a draw of the others.
SMILES,PAD4 inh,PME-1 inh,LYPLA1 inh,LYPLA2 inh,Fam108B inh,GSTO1 inh,Fam108b confirm,others
Cc1nonc1NC(=O)CSc1nnc(N)s1,0,4,-2,6,-1,5,nt,
COc1ccc(-c2[nH]c(-c3cc(OC)c4c(c3)OCO4)nc2-c2ccccc2)cc1,9,9,0,-6,19*,-1,-9,
COc1ccc(CCC(=O)NC2CCCc3ccccc32)cc1OC (stereo unspecified),6,5,1,-3,-4,10,nt,
COc1ccc2[nH]c(C(=O)N/N=C/c3ccccc3OC)cc2c1,-1,0,-5,-6,2,-9,nt,
Cc1nc(SCc2nc3cc(Cl)c(F)cc3[nH]2)c2oc3ccccc3c2n1,4,nt,nt,nt,nt,nt,nt,
Cc1ccc(NC(=O)CN(C)C(=O)COC(=O)[C@@H](NC(=O)c2ccccc2F)C(C)C)cc1,0,nt,nt,nt,nt,nt,nt,
Oc1cccc(NC(=S)N=Nc2c(O)[nH]c3ccc(Br)cc23)c1,0,33*,-7,1,24*,-40,8,
Cc1cc(C)cc(OCC(=O)OCc2cc([N+](=O)[O-])cc3c2OCOC3)c1,-1,nt,nt,nt,nt,nt,nt,
CCOc1cccc(/C=N/NC(=O)c2cc(-c3cccn3C)n[nH]2)c1O,-6,-2,-28,-19,22*,-10,9,
Nc1nonc1N/N=C/c1c(O)ccc2ccccc12,1,30*,-29,-39,24*,-21,6,
CCCc1c(C(=O)N/N=C/c2ccccc2C(F)(F)F)nnn1-c1nonc1N,-1,0,-3,3,-5,5,nt,
O=C(N/N=C\c1c(O)ccc2ccccc12)c1ccc(O)cc1,2,19,-15,-26,23*,-3,-1,
COC(=O)CCCC1=CC2=C(c3ccccc3)C(=O)C(C)(OC(=O)C3CCCC3)C(=O)C2=CN1C1CCCC1 (stereo unspecified),-15,7,-2,2,2,26,nt,
O=C(CN1CCN(c2ccccn2)CC1)Nc1ccc(Cl)c(C(F)(F)F)c1,-1,8,2,3,-5,11,nt,
O=C(NN=Cc1ccc(O)cc1)c1cccc(NN=Cc2ccc(O)cc2)c1,nt,nt,nt,nt,nt,nt,nt,Fam108b ABPP HTS=95*
CCOC(=O)C1=CN(Cc2ccco2)S(=O)(=O)NC1c1ccc(Br)cc1F (stereo unspecified),-4,nt,nt,nt,nt,nt,nt,
Cc1ccc(NC(=O)CC(=O)c2ccc([N+](=O)[O-])cc2)cc1S(=O)(=O)Nc1cccc(Cl)c1,-1,9,-7,-10,25*,-44,14,
CC1=Nc2ccccc2/C1=C\c1sc(Nc2ccc(C)cc2)nc1O,-3,52*,-3,-2,23*,2,5,
O=[N+]([O-])c1cc(N=Nc2ccc3ccccc3c2)ccc1O,-5,10,6,15,22*,6,13,
Cc1cccc(NC(=O)/C(C#N)=C/c2ccc(F)cc2)n1,12,16,4,6,38*,30,3,
NC(=O)C1CCCN(C(=O)CCC(=O)c2cccs2)C1 (stereo unspecified),1,nt,nt,nt,nt,nt,nt,
O=C(Nc1cc(Sc2ccccn2)cc([N+](=O)[O-])c1)c1cccc(F)c1,-3,4,-8,-9,21*,-10,-5,
COc1ccc(CCn2c(N)c(C(=O)NCc3ccco3)c3nc4ccccc4nc32)cc1,-7,17,-6,-9,3,4,nt,
COC(=O)c1c(NC(=O)c2cccnc2)sc(C(=O)N(C)C)c1C,2,2,5,-2,1,5,nt,
Oc1c(Br)cc(Br)cc1/C=N/NC(=S)N[C@H]1CC2C=CC1C2 (stereo partly specified),-3,26,-1,15,18*,-11,8,
SMILES,PAD4 inh,PME-1 inh,LYPLA1 inh,LYPLA2 inh,Fam108B inh,GSTO1 inh,Fam108b confirm,others
COc1ccc(NS(=O)(=O)c2ccc3oc(Nc4ccc5c(c4)OCCO5)nc3c2)cc1,-6,32*,-21,-14,30*,-32,-1,
C/C(=N\Nc1ccc(S(=O)(=O)Nc2ccc(Cl)cc2)cc1[N+](=O)[O-])c1ccc(N2CCOCC2)cc1,-2,2,-2,1,35*,-2,5,
NNc1nc2c(-c3ccc(F)cc3)nnn2c2ccccc12,-5,5,-11,-18,26*,-21,9,
COc1ccc(CC(=O)Nc2ccc(C(N)=O)cc2)cc1,-1,0,-2,-5,3,7,nt,
CCOC(=O)C1=C(C)N=c2sc(=Cc3ccc(O)c([N+](=O)[O-])c3)c(=O)n2C1c1ccccc1OC (stereo unspecified),nt,nt,nt,nt,nt,nt,nt,Fam108b ABPP HTS=30
Cc1c(O)ccc(/C(Cc2ccc3ccccc3n2)=N\O)c1O,-5,50*,9,15,25*,-1,29*,
CCOP(=O)(NC12CC3CC(CC(C3)C1)C2)NC12CC3CC(CC(C3)C1)C2,-3,3,2,2,-4,1,nt,
COc1ccc2nc3n(c(=O)c2c1)-c1ccccc1C(=O)NC3Cc1ccccc1 (stereo unspecified),-2,nt,nt,nt,nt,nt,nt,
Nc1cc(Cl)nc(N/N=C/c2c(O)ccc3ccccc23)n1,-2,32*,3,-3,28*,16,2,
COc1ccc(NC(=O)N(C)C[C@H]2Oc3c(NC(=O)Cc4ccccc4)cccc3C(=O)N([C@H](C)CO)C[C@@H]2C)cc1,-5,nt,nt,nt,nt,nt,nt,
CN(C(=O)COC(=O)/C=C/c1ccc(C(F)(F)F)cc1)c1c(N)n(Cc2ccccc2)c(=O)[nH]c1=O,5,0,-4,-4,2,-1,nt,
COc1ccc(Cn2c(O)c(C=Nc3ccc(O)cc3)c3ccccc3c2=O)cc1,1,21,4,3,31*,-13,18,
Cc1cc(N/N=C/c2ccc(O)cc2O)nc(-c2ccccc2O)n1,9,65*,-14,3,34*,7,14,
Cc1cc(C)n(CCCNC(=O)c2ccc(C)o2)n1,-1,1,-1,-7,nt,nt,nt,
O=C(Nc1cccc(-c2csc(Nc3ccc(Cl)cc3)n2)c1)c1ccccc1,-2,1,-26,-18,24*,-20,20*,
COc1cc(NC(=O)COC(=O)c2ccccc2SCC(=O)N2CCCC2)cc(OC)c1,5,-1,1,3,1,6,nt,
